Here are results for 14 compounds from PubChem BioAssay.

The nature of assay [1]: viability loss in pontine glioma line – cell-based, JHH-DIPG-1, MIPE4.0, CellTiter-Glo, qHTS, dose response (AID 1347062; cut-off not given, nearly all actives have AC50 up to about 27 µM;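 as to AC50: cells exposed to compound for two days before readout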). As to conditions: JHH-DIPG-1 viability, CellTiter-Glo ATP luminescence.
Assay [2] is described as follows: blockers of polyQ-driven CASP3 activation – cell-based (AID 1583). The conditions noted are these: polyglutamine-induced caspase-3 activation, cell assay; stronger effect = higher value;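 tested at 10 µM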.
The nature of assay [3]: yeast 75Q aggregation reduction – 75Q-TubU reporter (AID 1593). As to conditions: Yeast 75Q polyglutamine aggregation reporter.
A short description of assay [4]: restoration of touch response, mutant HTT neurons – whole organism, C. elegans mechanosensory neurons, N-terminal huntingtin (AID 1599). As to conditions: C. elegans polyQ-huntingtin mechanosensory neurons, stronger effect = higher value.
Assay [5] can be described thus: blockers of cytochrome c efflux from mitochondria – biochemical, purified mitochondria (AID 1603).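 Also: mouse liver mitochondria challenged with calcium chloride; signal normalized to the plate average as 100%.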 The conditions noted are these: stronger effect = lower value.
Assay [6] in a line: polyglutamine aggregate formation blockers (AID 1604). The conditions noted are these: polyglutamine-induced protein aggregation inhibition assay; stronger effect = higher value; tested at 2.5 µM.
Assay [7] in a line: glutamate transport activators, MN-1 cells, MN-1 cell line (AID 1612).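 Also: tested at 1 µM final; 0% = mean of DMSO vehicle wells on each plate; positive means more glutamate uptake than control and negative means less.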 As to conditions: MN-1 motor neuron cells, stronger effect = higher value.
A short description of assay [8]: 75Q-TubH aggregate inhibition, S. cerevisiae, yeast (AID 1616). The conditions noted are these: S. cerevisiae 75Q-TubH polyglutamine aggregation suppression; stronger effect = higher value.
Assay [9] in a line: compounds altering circadian rhythm period length – cell-based, LOPAC library, luminescence reporter (AID 2774).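 Also: values are relative to mean of DMSO wells on each plate.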 The conditions noted are these: circadian reporter cells, at 7 µM, actives lie on both sides.
The subject of assay [10] is Hepatitis C virus NS3 helicase. The assay is described as follows: blockers of NS3h binding to ssDNA – biochemical, fluorescence polarization, LOPAC1280 library, primary screen (AID 687035; in the data active = inhibition above about 37%). The conditions noted are these: Purified HCV NS3 helicase, Cy5-dT15 ssDNA binding fluorescence polarization; stronger effect = higher value; concentration not given here.
Assay [11] in a line: compounds altering Cy5-DNA-NS3h complex signal – biochemical, LOPAC1280, artefact control for HCV NS3 helicase inhibitor project (AID 687037). The conditions noted are these: Cy5-DNA-NS3h complex fluorescence interference counterscreen.
A short description of assay [12]: viability loss in pontine glioma line – cell-based, SU-DIPG-XVII, MIPE5.0, CellTiter-Glo, qHTS, dose response (AID 1347060; cut-off not given, nearly all actives have AC50 up to about 26 µM;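 as to AC50: cells exposed to compound for 48 hours before viability readout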). As to conditions: CellTiter-Glo ATP luminescence.
The nature of assay [13]: viability loss in pontine glioma line – cell-based, SU-DIPG-XIII, MIPE5.0, CellTiter-Glo, qHTS, dose response (AID 1347064; cut-off not given, nearly all actives have AC50 up to about 23 µM;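 as to AC50: cells exposed to compound for 48 hours before the viability read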). As to conditions: CellTiter-Glo ATP luminescence. Background: ATP-based viability assays read luminescence as a measure of living cells.
A short description of assay [14]: compounds altering viability of human ES cells (AID 493140).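 Also: cells exposed to compounds for four days before counting.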 As to conditions: human embryonic stem cell survival screen; stronger effect = higher value.
Assay [15] is described as follows: blockers of cellular phospholipid synthesis – cell-based, LOPAC library, screen 4, primary screen (AID 1347384). The conditions noted are these: animal cells, phospholipid biosynthesis inhibition screen; at 10 µM.
Assay [16] is described as follows: growth inhibition of DIPG cells – cell-based, MIPE4.0 library, CellTiter-Glo luminescence, qHTS (AID 1347066; cut-off not given, nearly all actives have AC50 up to about 30 µM;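 also: cells exposed to compound for 48 hours before readout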). As to conditions: SU-DIPG-VI viability, CellTiter-Glo ATP luminescence.
Assay [17] addresses Mitogen-activated protein kinase 7 (Homo sapiens) (UniProt Q13164). Description: Gal4-ERK5 driven luciferase induction – cell-based, HTS, primary screen (AID 1508626;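 active = luciferase signal above three times the same-plate solvent-only control wells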;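 also: luciferase driven by Gal4-ERK5 fusion binding five Gal4 sites before minimal TATA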). As to conditions: HeLa Gal4-ERK5 transactivation, 18 h, at 5 µM, stronger effect = higher value.
Assay [18] can be described thus: viability loss in pontine glioma line – cell-based, SU-DIPG-IV, MIPE4.0, CellTiter-Glo, qHTS, dose response (AID 1347063; cut-off not given, nearly all actives have AC50 up to about 30 µM;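 also: compound exposure lasted 48 hours before the viability readout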). The conditions noted are these: CellTiter-Glo ATP luminescence.
The target of assay [19] is ATP-dependent translocase ABCB1 (Homo sapiens) (UniProt P08183). Description: P-glycoprotein substrate transport blockade – cell-based (AID 377; in the data active = fluorescence slope change above about 50%). The conditions noted are these: MDR1-expressing cells, fluorescent substrate accumulation slope; stronger effect = higher value; concentration not given here.
ATP-dependent translocase ABCB1 (Homo sapiens), sequence (P08183 whole entry, looked up): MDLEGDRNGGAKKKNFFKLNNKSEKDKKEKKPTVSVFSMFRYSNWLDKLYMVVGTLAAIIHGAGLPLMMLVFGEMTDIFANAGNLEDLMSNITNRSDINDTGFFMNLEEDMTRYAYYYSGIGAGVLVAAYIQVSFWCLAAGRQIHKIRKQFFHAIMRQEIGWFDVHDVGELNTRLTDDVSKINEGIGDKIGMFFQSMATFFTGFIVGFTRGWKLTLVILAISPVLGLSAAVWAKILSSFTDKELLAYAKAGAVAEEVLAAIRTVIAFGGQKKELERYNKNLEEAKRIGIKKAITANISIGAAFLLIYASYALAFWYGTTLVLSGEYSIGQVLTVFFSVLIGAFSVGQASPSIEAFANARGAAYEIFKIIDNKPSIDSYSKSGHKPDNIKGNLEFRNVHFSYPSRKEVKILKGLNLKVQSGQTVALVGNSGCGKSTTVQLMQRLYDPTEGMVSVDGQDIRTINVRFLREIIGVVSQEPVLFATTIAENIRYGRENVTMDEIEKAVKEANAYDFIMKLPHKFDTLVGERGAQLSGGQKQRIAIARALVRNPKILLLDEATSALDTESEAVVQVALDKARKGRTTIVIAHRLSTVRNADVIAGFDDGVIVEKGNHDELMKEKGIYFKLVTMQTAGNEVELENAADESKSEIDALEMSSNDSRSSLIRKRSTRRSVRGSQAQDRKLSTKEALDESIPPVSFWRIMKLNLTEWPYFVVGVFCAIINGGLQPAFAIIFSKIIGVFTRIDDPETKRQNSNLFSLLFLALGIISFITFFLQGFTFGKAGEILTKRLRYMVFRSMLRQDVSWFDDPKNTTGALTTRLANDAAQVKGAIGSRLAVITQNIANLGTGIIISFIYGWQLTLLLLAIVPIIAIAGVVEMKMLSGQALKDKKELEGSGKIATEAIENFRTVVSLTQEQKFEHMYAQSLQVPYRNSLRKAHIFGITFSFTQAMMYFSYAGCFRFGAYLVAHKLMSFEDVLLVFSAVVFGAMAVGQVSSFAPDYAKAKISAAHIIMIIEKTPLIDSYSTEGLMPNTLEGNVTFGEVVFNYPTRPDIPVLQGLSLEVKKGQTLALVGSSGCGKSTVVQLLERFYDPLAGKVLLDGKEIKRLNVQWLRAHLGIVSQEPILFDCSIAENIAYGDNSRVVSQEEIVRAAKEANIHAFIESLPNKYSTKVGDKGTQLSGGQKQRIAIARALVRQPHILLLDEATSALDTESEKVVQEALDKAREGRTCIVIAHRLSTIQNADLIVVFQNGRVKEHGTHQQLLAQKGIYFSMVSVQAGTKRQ

Results filed as inconclusive are left out. For part of these data: Results with a measured potency or affinity are listed apart. Activity calls are given as the source filed them. Unless noted, no rule for the calls is given here. Numbered stars: 1 amine (or outer) side, 2 acyl side, 3 side chain; on linkers, the order of the positions; unused ones are H or OH. Bridge positions count the residues as written; N and C are the ends. Square brackets hold non-standard residues; d marks the D form. Peptide text beside a SMILES is read from it. I, II: the chains in the order shown. Actinocin(9to1) = Cc1c2oc3c(C)ccc(C(=O)[*:1])c3nc-2c(C(=O)[*:2])c(N)c1=O; NMeV = CN[CH](C(=O)O)C(C)C; Sar = CNCC(=O)O

Mitogen-activated protein kinase 7 (Homo sapiens), sequence (Q13164 whole entry, looked up, the tested form may be a part): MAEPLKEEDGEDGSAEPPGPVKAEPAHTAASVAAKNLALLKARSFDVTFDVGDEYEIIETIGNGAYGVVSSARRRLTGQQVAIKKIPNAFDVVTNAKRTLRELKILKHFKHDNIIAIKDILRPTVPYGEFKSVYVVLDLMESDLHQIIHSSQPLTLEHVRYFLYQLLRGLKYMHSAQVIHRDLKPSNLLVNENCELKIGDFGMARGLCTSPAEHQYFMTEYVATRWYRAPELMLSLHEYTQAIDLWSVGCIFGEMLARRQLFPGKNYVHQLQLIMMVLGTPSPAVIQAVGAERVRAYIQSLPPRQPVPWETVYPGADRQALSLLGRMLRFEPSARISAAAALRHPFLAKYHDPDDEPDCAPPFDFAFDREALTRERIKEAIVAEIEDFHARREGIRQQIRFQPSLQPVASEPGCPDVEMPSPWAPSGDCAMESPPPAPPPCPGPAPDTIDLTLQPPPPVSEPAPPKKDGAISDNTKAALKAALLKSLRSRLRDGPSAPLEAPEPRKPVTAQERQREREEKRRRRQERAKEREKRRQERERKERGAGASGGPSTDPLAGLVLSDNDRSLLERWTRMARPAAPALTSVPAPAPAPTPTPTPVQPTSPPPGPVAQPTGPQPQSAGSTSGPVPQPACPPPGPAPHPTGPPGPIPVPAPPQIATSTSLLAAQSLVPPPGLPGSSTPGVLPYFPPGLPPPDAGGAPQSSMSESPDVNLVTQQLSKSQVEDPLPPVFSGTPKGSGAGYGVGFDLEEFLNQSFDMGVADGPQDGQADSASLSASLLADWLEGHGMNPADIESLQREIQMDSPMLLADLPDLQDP

Take `COc1cc(C)c(/C=C/C(C)=C/C=C/C(C)=C/C(=O)O)c(C)c1C`: the compound was called inactive in [1].

Broadly, the inhibition is the change of the read-out against control, counted positive when it falls. `CN1CCC[C@H]1c1cccnc1`: the inhibition was -24.3% in [2] and 0% (inactive) in assay [10]. Further, in assay [3], the score is 1.39. This compound also showed a rescue above control in [4] of 3.58. For the same compound, in assay [5], the cytochrome c release ratio was determined as 0.71. The same compound registered an inhibition of aggregation in assay [6] of 47.1%. Moreover, the glutamate uptake change in assay [7] came to 15.4%. In assay [8], this compound came in with an aggregation suppression score of 1.26. Moreover, the period change in assay [9] was 0.09 h (inactive). The fluorescence ratio (interference) in assay [11] is 1 (inactive).

For `COc1cc(C[C@@H](CO)[C@H](CO)Cc2ccc(O)c(OC)c2)ccc1O`, the compound was called inactive in [12] and in assay [13].

`CC(C)(C)NC(=O)[C@@H]1C[C@@H]2CCCC[C@@H]2CN1C[C@@H](O)[C@H](Cc1ccccc1)NC(=O)[C@H](CC(N)=O)NC(=O)c1ccc2ccccc2n1`: the survival in assay [14] was 25.4 (inactive).

Usually AC50 stands for the concentration giving half of the maximal activity seen. As to `CC(C)c1ccc2c(c1)c(SC(C)(C)C)c(CC(C)(C)C(=O)O)n2Cc1ccc(Cl)cc1`, the period change in assay [9] is 0.025 h (inactive). Moreover, the inhibition in [10] was 0% (inactive). In addition, in [11], the fluorescence ratio (interference) is 0.9 (inactive). Besides, the AC50 in assay [12] is 18.6 µM (active). Besides, the compound was classed as inactive in assay [1] and in assay [15].

Take `Nc1ccn([C@@H]2CS[C@H](CO)O2)c(=O)n1`: the compound was classed as inactive in assay [12] and in assay [13].

For `COC(=O)Nc1nc2ccc(C(=O)c3ccc(F)cc3)cc2[nH]1`, in assay [12], the AC50 was 0.417 µM (active). Besides, the outcome in [16] was inactive.

Consider `NC(Cc1cc(I)c(Oc2ccc(O)c(I)c2)c(I)c1)C(=O)O` (configuration not stated), for which, in assay [2], the inhibition turned out to be 2%. This compound gave a score in [3] of 1.27. Moreover, the rescue above control in assay [4] was -0.14. Also, the cytochrome c release ratio in assay [5] amounted to 4.78. The inhibition of aggregation in [6] worked out at 79.3%. The glutamate uptake change in assay [7] was -8.22%. In assay [8], this compound showed an aggregation suppression score of 0.825.

For `O=C1c2c(O)cc(O)cc2O[C@H](c2ccc(O)c(O)c2)[C@H]1O`, the compound was classed as inactive in assay [1] and in [16].

Take `CN1[C@@H]2CC[C@H]1CC(OC(=O)C(CO)c1ccccc1)C2` (some centres not stated): the luciferase signal in [17] was 44 AU (inactive).

For `CN1C2CCC1CC(OC(c1ccccc1)c1ccccc1)C2` (configuration not stated), the inhibition is -6.22% in assay [2] and -5% (inactive) in assay [10]. Moreover, the score in assay [3] stood at 1.2. In assay [4], the rescue above control is -5.92. For the same compound, the cytochrome c release ratio in assay [5] turned out to be 1. Also, the inhibition of aggregation in assay [6] was found to be 62%. Further, the glutamate uptake change in assay [7] was -4.45%. This compound also gave an aggregation suppression score in [8] of 1.04. Moreover, the period change in [9] was 0.035 h (inactive). For the same compound, the fluorescence ratio (interference) in assay [11] is 1 (inactive). In addition, in assay [15], the compound was called inactive.

As to `C=C1/C(=C\C=C2/CCC[C@]3(C)[C@@H]([C@H](C)CCCC(C)(C)O)CC[C@@H]23)C[C@@H](O)C[C@@H]1O`, the survival in assay [14] is 89.6 (inactive). For the same compound, the compound was called inactive in assay [12] and in [13]. The AC50 is 2.35 µM (active) in [1], 3.32 µM (active) in [18] and 16.6 µM (active) in assay [16].

On to `Cc1c2oc3c(C)ccc(C(=O)NC4C(=O)NC(C(C)C)C(=O)N5CCCC5C(=O)N(C)CC(=O)N(C)C(C(C)C)C(=O)OC4C)c3nc-2c(C(=O)NC2C(=O)NC(C(C)C)C(=O)N3CCCC3C(=O)N(C)CC(=O)N(C)C(C(C)C)C(=O)OC2C)c(N)c1=O` (configuration not stated) (I: TVP[Sar][NMeV] / II: TVP[Sar][NMeV]; ester I:1-I:C, II:1-II:C; linker I:N-II:N via Actinocin(9to1); configuration not given here), for which the AC50 in assay [12] was 0.00407 µM (active); in assay [13], 0.00362 µM (active). Also, the compound was called inactive in [1], in assay [18] and in assay [16].

With `CCC[C@@H]1C[C@@H](C(=O)N[C@H]([C@@H](C)O)[C@H]2O[C@H](SC)[C@H](O)[C@@H](O)C2O)N(C)C1` (some centres not stated), the fluorescence slope change in assay [19] is 65% (active).
